# Screening results (PubChem BioAssay)
# Compounds with a hit are over-represented: about 2.9% of the library has one in this group of screens.
# GLP1R inv ag – qHTS of GLP-1 Receptor Inverse Agonists (Inhibition Mode). Glucagon-like peptide 1 receptor (Homo sapiens), P43220. AID 624417, 2012. 410,000 compounds, 1.6% hits. Potency, µM (highest dose often 38.3 µM), hits mostly inhibitors. HEK293 GLP-1R CRE-luciferase, luminescence, 24 h; GLP-1R form is constitutively active; also: nearly all actives have a fitted effect of over 55% in size
#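 Readout was luciferase luminescence, measured 12 min after detection reagent at room temperature. Beforehand, GLP-1R reporter HEK293 cells had sat 12 h, then received compounds for 24 hr at 37 deg C.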
# HEK293 tox – qHTS of GLP-1 Receptor Inverse Agonists: Cytotox Screen; 410,000 compounds, 0.13% hits; AID 624418, 2012; Potency, µM (top dose mostly 38.3 µM), usual class: inhibitors; HEK293 cAMP-luciferase reporter cells, luminescence, 24 h;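 also: loss of luciferase light is scored as toxicity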
#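 Quantitative HTS format, 1536 wells, 200 cells/uL seeded. Compounds: 23 nL, 24 h, 37 °C. Detection: luciferase reagent, luminescence at 12 min RT; decreased signal taken as cytotoxic.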
# ClpP mod – qHTS Assay for Activators of ClpP. ATP-dependent Clp protease proteolytic subunit (Bacillus subtilis (strain 168)), P80244. purified B. subtilis ClpP, FRET peptide cleavage, 20 min. Potency, µM (titrated, usually from 57.5 µM). 340,000 compounds, 1.9% hits. AID 651965, 2013; active = well fitted falling curve with a large enough effect; inconclusive = small, poorly fitted or top-dose-only effect; inactive = no such curve, though single readings can be large or run the other way; also: the source files actives as falling curves though it sought activators and does not explain the sign; nearly all actives have a fitted effect of over 65% in size
#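 FRET quenching reversal measured ClpP activation: 10 microg/mL B. subtilis ClpP at pH 8 with the FRET-FV decapeptide, read at 430 nm after 320 nm excitation. The 20-min minus 0-min signal was scaled between DMSO/no-enzyme wells and ADEP (5.8 microM final).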
# LDHA inh – qHTS assay for inhibitors of human lactate dehydrogenase; L-lactate dehydrogenase A chain (Homo sapiens), P00338; purified LDHA, NADH/diaphorase-resazurin fluorescence; stronger effect = lower value; activity change, % (values are at about 110 or 230 µM); 480,000 compounds, 0.15% hits; AID 1347041, 2019; in the data active = activity change below about -30%; inconclusive = mostly about -25% to -30%
#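 Remaining NADH was detected by diaphorase (0.133 mg/mL) converting 37 µM resazurin to fluorescent resorufin, read at 0 and 20 minutes. The preceding 5-minute room-temperature reaction used 2 nM LDHA, 0.2 mM sodium pyruvate and 0.06 mM NADH at pH 7.4.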
# p53 reactivator – qHTS assay for re-activators of p53 using a Luc reporter; H1299 p53-A138V BP100-luciferase reporter, luminescence, 24 h; Potency, µM (highest dose often 92.2 µM), usual class: activators; 320,000 compounds, 0.063% hits; AID 504706, 2011; also: nearly all actives have a fitted effect of over 45% in size
#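 p53-null H1299 cells stably carrying temperature-sensitive p53-A138V and a BP100-luciferase reporter were pinned with compounds (4-point, 1:5 series) and held 24 hrs at 37 deg C. Luminescence was read 10 min after detection reagent.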
# GLP1R ag – qHTS of GLP-1 Receptor Agonists. Glucagon-like peptide 1 receptor (Homo sapiens), P43220. HEK293 GLP-1R CRE-luciferase, luminescence, 4-6 h; cells express a hypersensitive GLP-1R form. Potency, µM (titrated, usually from 45.6 µM), actives largely listed as activators. 380,000 compounds, 0.007% hits
# Hits are given with their value; – = inactive; ? = inconclusive; · = no result given; [ ] = dose if it differs, or a comment. Unless noted, calls follow the shape of the dose curve; as a rule, active = well fitted curve in the direction sought with a large enough effect; inconclusive = small, poorly fitted or top-dose-only effect, or another doubt; inactive = no such curve, though single readings can be large; an effect the other way counts as inactive or inconclusive.
SMILES,GLP1R inv ag,HEK293 tox,ClpP mod,LDHA inh,p53 reactivator,GLP1R ag
COC(=O)c1cc(OC)c(OC)cc1NC(=O)CCC1CCCC1,?,–,32µM,–,–,–
CCOc1nc(Nc2ccc(OC)c(Cl)c2)nc(N2CCN(c3ccc(OC)cc3)CC2)n1,4.5µM,–,–,–,–,–
O=C(c1ccc(S(=O)(=O)Cc2ccccc2Cl)c([N+](=O)[O-])c1)N1CCN(c2ccccn2)CC1,10µM,–,·,–,–,–
Cc1ccccc1Cn1c(CN2CCC(C(=O)NCc3ccc(Cl)cc3)CC2)cc2ccccc21,?,–,–,–,·,·
CCN(CC)C(=O)C1CC(=O)OC1(C)C (configuration not stated),–,–,–,–,–,–
Cc1ccc(N(Cc2cc3cc(C)ccc3[nH]c2=O)S(=O)(=O)c2ccccc2)cc1,–,–,28.2µM,–,–,–
Cn1c(=N)n(CC(=O)O)c2ccccc21,–,–,–,–,–,–
CC1C(=O)N(Cc2cn(Cc3ccco3)nn2)CCS(=O)(=O)N1Cc1ccc(-c2ccc(Cl)cc2)cc1 (configuration not stated),11.2µM,–,–,–,·,–
CCOc1ccc(N2CC(C(=O)Nc3ncccc3C)CC2=O)cc1 (configuration not stated),–,–,18µM,–,–,–
CCOC(=O)c1oc2nc(C)c3c(c2c1N)CC(C)(C)OC3,–,–,10µM,–,–,–
c1ccc(OCc2nc3c4c(ncn3n2)-c2ccccc2CC42CCCC2)cc1,–,–[1.53 µM],13µM,–,–,–
O=c1c(S(=O)(=O)c2ccccc2)cn(Cc2cccc(F)c2)c2cc(N3CCOCC3)c(F)cc12,–,–,28.2µM,–,·,·
COC(=O)c1[nH]c2ccc(C)cc2c1NC(=O)CCN1CCN(Cc2ccc3c(c2)OCO3)CC1,–,–,20µM,–,–,–
O=C(O)CCc1nc2cc(C(F)(F)F)ccc2n(Cc2ccccc2)c1=O,–,–,–,–,–,–
O=C(CN1C(=O)/C(=C/c2ccc(F)cc2)SC1=S)NC1C=CS(=O)(=O)C1 (configuration not stated),–,–,–,–,–,–
CN1CCN(c2ccc(S(=O)(=O)N3CCCCC3)cc2NC(=O)c2ccc3ccccc3c2)CC1,?,–,20µM,–,–,–
COc1ccc2ccccc2c1CNCc1ccc(C)cc1,10µM,–,·,–,–,–
CCN(Cc1ccccc1)C(=O)Cn1c(=O)n(CC(=O)N2CCCCC2)c(=O)c2sccc21,–,–,–,–,–,–
CCN(CC)S(=O)(=O)c1cc(C(=O)OCC(=O)Nc2ccc(-c3nc4ccc(C)cc4s3)cc2)ccc1F,–,–,17.8µM,–,?,–
CCCCCCC[C@@H](C/C=C/CCC(=O)N(C)C/C(=C/Cl)C/C(=C\C(=O)N1CC(OC)=CC1=O)OC)OC,–,–,–,–,32µM,–
CC1=C(C(=O)Nc2ccccc2)C(c2cc(Br)ccc2F)n2ncc(C(=O)Nc3ccccc3)c2N1 (configuration not stated),?,–,–,–,·,·
CCc1ccc(S(=O)(=O)Nc2ccc(O)c3c(=O)cc(-c4ccccc4Cl)oc23)cc1,?,–,–,–,–,–
CCc1nc2ccccc2n1CCc1ccccc1,?,–,·,–,–,–
CN1C2CCC1CC(NS(=O)(=O)c1cc(Cl)c(Cl)cc1Cl)C2 (configuration not stated),–,–,35.5µM,–,?,–
N#Cc1c(OCC(=O)N2CCCCC2)nc(-c2ccco2)c2c1CCC2,·,·,·,–,·,·
SMILES,GLP1R inv ag,HEK293 tox,ClpP mod,LDHA inh,p53 reactivator,GLP1R ag
Cc1ccc(F)c([C@H]2[C@H]3C=CC[C@@H](C)[C@@H]3C(=O)N2Cc2ccccc2)c1,10µM,–,–,–,–,–
Cc1c(Cl)c(C(=O)N2CCCC2)nn1C,–,–,?,–,–,–
CCN(CC(=O)Nc1cc(S(=O)(=O)N2CCOCC2)ccc1Cl)Cc1ccccc1,?,–,–,–,–,–
COc1cccc(OC)c1OCCNC(C)(C)C,–,–,32µM,–,–,–
Cc1cc(C)cc(NC(=O)Cn2c(-c3ccccc3Cl)nc3ccccc32)c1,?,–,28µM,–,–,–
O=C1CSC(c2cn(-c3ccccc3)nc2-c2cc3ccccc3oc2=O)N1Cc1ccccc1 (configuration not stated),–,–,28µM,–,–,–
CC(C)Cc1nc(N2CCN(C(=O)C(C)C)CC2)c(C#N)c2c1CCC2,?,–,20µM,–,–,–
O=C(N/N=C/c1cc(Br)ccc1O)c1cccc(N2CCCC2=O)c1,?,–,–,–,?,–
CCOc1ccc(CCNC(=O)c2cc(=O)c3ccccc3o2)cc1OCC,·,·,·,–,·,·
CCc1nc2ccc(C(=O)N3CCN(C)CC3)cn2c1N(C)CCCc1ccccc1,–,–,–,–,·,–
CN(CCCNC(=O)CSc1cc(=O)n(C)c2cc(Cl)ccc12)Cc1ccccc1,7.9µM,–,·,–,–,–
CN1C(CCl)Nc2cc(Cl)c(S(N)(=O)=O)cc2S1(=O)=O (configuration not stated),–,–,14.1µM,–,·,–
C=CCOC(=O)C1=C(C)N(C)C(=O)NC1c1cc2c(cc1Br)OCO2 (configuration not stated),?,–,–,–,–,–
Cc1cccc(Oc2ncnc3oc(-c4ccccc4)cc23)c1C,–,–,28.2µM,–,–,–
CCc1nc2oc(C(=O)c3ccccc3)c(N)c2c2c1COC(C)(C)C2,–,–,–,–,–,–
COc1ccc(C(=O)C(=O)c2ccc(OCCO)cc2)cc1,–,–,–,–,–,–
CN1CCN(CCCNC(=O)c2ccc(CSCc3cccc(Cl)c3)o2)CC1,10µM,–,14µM,–,–,–
COc1ccc(CNC(=O)c2cnn(-c3ccc(F)cc3)c2-n2cccc2)cc1,–,–,–,–,·,–
CCOc1ccc(C(=O)Nc2ccc(N3CCN(C)CC3)cc2)cc1Br,?,–,18µM,–,–,–
CN(CC(O)COc1ccc2ccccc2c1)C1CCCCC1 (configuration not stated),8.91µM,–,–,–,–,–
Cc1onc(-c2ccccc2Cl)c1C(=O)N1CCCc2ccccc21,–,–,–,–,–,–
